Measured values as given in PubChem BioAssay.
The source made the active and inactive calls.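 Rule for the calls: active = visual image review flags a hit and inhibition of aggregation exceeds 20%; inconclusive = visual hit but inhibition at or below 20%; inactive = no hit on visual image review.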

Experiment: reduction of polyQ htt aggregates in cells – imaging, exon1htt(103Q)mCFP cells, high-content imaging, primary screen (AID 483);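 note: compound exposure lasted 3 days before fixation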;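 for nuclei count: percent of the per-plate median nuclei count of sample wells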
Details: exon1htt(103Q)mCFP cell line, aggregate imaging, at 2 µM; inhibition of aggregation: stronger effect = higher value; nuclei count: measured here: cell count, toxicity

| SMILES | inhibition of aggregation | nuclei count |
| --- | --- | --- |
| CCCc1cc(C(=O)Nc2ccc(C(C)=O)cc2)no1 | 1.1% (inactive) | 128% |
| Cc1cc(C(=O)NCc2cccnc2)n(-c2ccccc2)n1 | -20.8% (inactive) | 103% |
| Cc1ccc(C)c(NC(=O)CC(NCCCN2CCOCC2)C(=O)O)c1 (stereo not given) | 2.6% (inactive) | 71.5% |
| COc1c(Br)cc2c(C)c(C(=O)O)oc2c1Br | -9.2% (inactive) | 95.6% |
| CCOCCCNC(=O)C(c1ccc(C)cc1)N(Cc1ccc2c(c1)OCO2)C(=O)c1cnccn1 (stereo not given) | 16.3% (inactive) | 102% |
| CC1CCCN(S(=O)(=O)c2coc(C(N)=O)c2)C1 (stereo not given) | -15.4% (inactive) | 111% |
| Clc1ccc(C2=Nn3c(nnc3-c3n[nH]c4c3CCC4)SC2)cc1Cl | 1.5% (inactive) | 101% |
| Clc1cccc(-c2nnc(-c3ccccc3)o2)c1 | -13.5% (inactive) | 110% |
| CCOc1ccc(NC(=O)CN(C)CC(=O)NC2CCCc3ccccc32)cc1OCC (stereo not given) | -6.5% (inactive) | 110% |
| Cc1nnc(SCC(=O)NCc2ccccc2)s1 | 27.7% (inactive) | 78.7% |
| CCOC(=O)CSc1nc2sc(C)c(C)c2c(=O)n1C | 25.6% (inactive) | 76.8% |
| COc1ccc(N2C(N)=C(C#N)C(c3cccnc3)C3=C2CC(C)(C)CC3=O)cc1 (stereo not given) | -1.2% (inactive) | 97.7% |
| Cc1ccc(OCC(O)CN2C(=O)NC(C)(C)C2=O)cc1C (stereo not given) | -21.4% (inactive) | 107% |
| Cc1ccccc1-n1c(Cn2c(=O)sc3ccccc32)nnc1SCC(=O)N1CCCC1 | 13.1% (inactive) | 112% |
| COc1ccc(-c2noc(-c3ccccc3C(=O)NCc3ccco3)n2)cc1 | -16.3% (inactive) | 77.4% |
| O=C(NCCCn1ccnc1)c1cnn2c1NC(c1ccccc1)CC2C(F)(F)F (stereo not given) | -5.5% (inactive) | 98.3% |
| CC1(C)Oc2ccc3ccc(=O)oc3c2C(N2CCCCC2)C1O (stereo not given) | 15% (inactive) | 94.7% |
| O=C(c1cnn2c1NC(c1ccco1)CC2C(F)(F)F)N1CCN(c2cccc(Cl)c2)CC1 (stereo not given) | -7.8% (inactive) | 114% |
| Cc1ccc(-c2nn(-c3ccccc3)cc2CN(Cc2ccccc2)C(=O)CCC(=O)O)o1 | -24.5% (inactive) | 107% |
| COC(=O)C1(C)NC(c2cccs2)C2C(=O)N(c3ccccc3F)C(=O)C21 (stereo not given) | -16.9% (inactive) | 101% |

| SMILES | inhibition of aggregation | nuclei count |
| --- | --- | --- |
| O=c1ccc(S(=O)(=O)N2CCC(Cc3ccccc3)CC2)c[nH]1 | -8.8% (inactive) | 103% |
| O=C(CN(CCc1ccccc1)C(=O)CNS(=O)(=O)c1ccccc1)NCC1CCCO1 (stereo not given) | -13.1% (inactive) | 99.8% |
| CCn1c(SCC(=O)NC)nnc1C(C)C | -4.5% (inactive) | 99.7% |
| O=C(Cn1ncc2c(=O)oc3ccccc3c21)NCC1CCCO1 (stereo not given) | -2.2% (inactive) | 111% |
| Cc1ccc(-c2csc3ncn(-n4c(C)ccc4C)c(=O)c23)o1 | -0.6% (inactive) | 82.8% |
| CCCOc1ccc(N2C(=O)CC(SCCN)C2=O)cc1 (stereo not given) | -9.8% (inactive) | 116% |
| N#CC1=C(N)C(C#N)(C#N)[C@H](c2ccsc2)[C@H]2COCC=C12 | 1.7% (inactive) | 98.1% |
| O=C(CCS(=O)(=O)c1cccc2nonc12)Nc1cccc2c1CCCC2 | -20.7% (inactive) | 109% |
| C=COCCNC(=O)Nc1ccc(Cl)c(Cl)c1 | 4.5% (inactive) | 101% |
| COc1ccc(CN2C(=O)[C@@H]3C(c4ccc(F)cc4)=NO[C@@H]3C2=O)cc1 | -8.2% (inactive) | 87.7% |
| Cc1nc(NC(=O)C23CCC(C)(C(=O)O2)C3(C)C)sc1C (stereo not given) | 15.4% (inactive) | 105% |
| COc1ccc(-c2cc3n(n2)CCc2nc4ccccc4n2-3)cc1 | 30.7% (inactive) | 123% |
| Clc1ccc(C2Nc3ccccc3-n3cccc32)cc1 (stereo not given) | 8.6% (inactive) | 109% |
| CCOC(=O)c1[nH]c(C)c(C(=O)N2CCN(C(=O)c3ccco3)CC2)c1C | 2.2% (inactive) | 110% |
| CCCCSCCCNC(=O)CS(=O)Cc1nc(-c2cccc(C)c2)oc1C (stereo not given) | -1.1% (inactive) | 107% |
| O=C(COC(=O)CSc1nnc(-c2ccc(Cl)cc2)o1)NCc1ccc2c(c1)OCO2 | 4.7% (inactive) | 123% |
| Cc1ccc(C)c(S(=O)(=O)C(C#N)c2nc3ccccc3nc2N2CC(C)OC(C)C2)c1 (stereo not given) | -3.8% (inactive) | 103% |
| COC(=O)c1sc2ccccc2c1NC(=O)c1cccs1 | 21.4% (inactive) | 101% |
| CS(=O)(=O)N1CCN(c2ccccc2NC(=O)c2cccs2)CC1 | -6.7% (inactive) | 105% |
| CNC(=O)c1ccc(N(Cc2ccccc2C)S(C)(=O)=O)cc1 | 0.9% (inactive) | 117% |
